Measured values from PubChem BioAssay (NCI).
Values joined by “and” are separate entries in the source; they are usually repeats but may differ in a detail not shown here. Identical values can stand only once. About 83,000 compounds went through this panel and 20% of them were active in at least one assay; those are over-represented in the sample as a whole.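 The test compound was applied at a single concentration to cells in 96-well plates for 48 hours, and percent growth was recorded.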 A number with no mark means an inactive call. Active and inactive are the calls of the source. The calls were made as follows: active = growth percent below 10; inactive = the rest.

Experiments:
Assay in all cases: NCI-60 one-dose screen, 48 h (100 = growth as untreated, 0 = no growth, -100 = all killed)
Settings in all cases: 10 µM unless noted
[1] = system: SK-MEL-2 melanoma
[2] = system: EKVX NSCLC
[3] = system: SN12C renal
[4] = system: UO-31 renal
[5] = system: ACHN renal
[6] = system: CAKI-1 renal
[7] = system: A498 renal
[8] = system: HL-60(TB) leukemia
[9] = system: MOLT-4 leukemia
[10] = system: SR leukemia
[11] = system: OVCAR-8 ovarian
[12] = system: OVCAR-5 ovarian
[13] = system: OVCAR-4 ovarian
[14] = system: IGROV1 ovarian
[15] = system: OVCAR-3 ovarian
[16] = system: HS 578T breast
[17] = system: CCRF-CEM leukemia
[18] = system: RPMI-8226 leukemia
[19] = system: SK-OV-3 ovarian
[20] = system: TK-10 renal

| SMILES | growth [1] | growth [2] | growth [3] | growth [4] | growth [5] [%] | growth [6] | growth [7] | growth [8] | growth [9] | growth [10] | growth [11] | growth [12] | growth [13] [%] | growth [14] | growth [15] | growth [16] [%] | growth [17] | growth [18] | growth [19] | growth [20] [%] |
| --- | --- | --- | --- | --- | --- | --- | --- | --- | --- | --- | --- | --- | --- | --- | --- | --- | --- | --- | --- | --- |
| CCOC(=O)c1ccccc1C(=O)OCC | 89.7% | 80.3% | 94.6% | 84.8% | 98.4 | 77.2% | 104% | 141% | 101% | 128% | 84% | 99.9% | 96.4 | 64.7% | 107% | 95.5 |  |  |  |  |
| O=P1(N(CCCl)CCCl)NCCCO1 (stereo not drawn) | 114% | 101% | 95.4% | 90.3% | 103 | 99.8% | 115% |  | 96.8% | 99% | 102% | 108% | 111 | 114% | 121% | 115 | 95.6% | 103% | 111% |  |
| CN1CCC2(CC1)C(C#N)C(=O)NC(=O)C2C#N (stereo not drawn) | 113% |  | 105% | 91.9% | 110 | 92% | 95.8% |  | 100% | 86.5% | 99% | 104% | 97.3 | 123% | 117% | 113 | 104% | 109% | 110% | 125 |
| C[C@]12CCc3sc(Nc4ccc(F)cc4F)nc3C1=CC[C@@H]1[C@@H]2CC[C@]2(C)C(=O)CC[C@@H]12 | 76.4% | 78.4% | 64.1% | 42.9% | 37.7 | 38.4% | 77.8% | 21.4% | 3.63% (active) | 0.71% (active) | 45.2% | 91.8% | 66.7 | 62.1% | -4.15% (active) | 55.3 |  | -20.8% (active) |  |  |
| CN1[C@@H](CC(=O)c2ccccc2)CCC[C@H]1CC(=O)c1ccccc1 | 42.8% | 96.7% | 96.6% | 83.7% |  | 101% | 115% |  | 111% | 111% | 93.3% | 101% | 107 | 26.5% | 101% | 83 | 111% | 120% | 117% |  |
| O=S(=O)(c1ccc(O)cc1)c1ccccc1O | 104% | 107% | 101% |  | 98.7 | 96.2% | 97% | 106% | 103% | 103% | 102% | 98.9% | 116 | 117% | 110% |  | 88.6% | 99.8% | 107% | 107 |
| C[N+]1(CC#CC[N+]2(C)CCCC2)CCCC1 | 98.5% | 97.5% | 102% | 94.4% |  | 97.1% | 84.6% | 94.1% | 103% | 96.7% | 111% | 101% | 105 | 105% | 102% | 107 | 107% | 109% | 98.3% |  |
| [N-]=[N+]=CC(=O)CCC(=O)C=[N+]=[N-] | 113% | 105% | 107% | 71.3% | 95 | 97.4% | 110% |  | 87% |  | 98.9% | 107% | 108 | 49.2% | 103% | 95.3 |  | 119% | 109% |  |
| COc1ccc2c(c1)C1(C)CCN(C)CC(C1)C2O (stereo not drawn) | 105% |  | 99.3% | 86.9% | 104 | 119% | 99.5% | 89.1% | 94.1% | 94.2% | 101% | 99.3% | 103 | 86.9% | 109% | 116 | 94.3% | 98.7% | 107% | 95 |
| CC1(C)C2CCC1(CS(=O)(=O)O)C(=O)C2 (stereo not drawn) | 107% and 106% | 101% and 94.6% | 87.1% and 111% | 86% and 110% |  | 97.5% and 84.5% | 84.3% and 96.9% | 104% and 80.1% | 112% and 110% | 105% and 117% | 99.7% and 103% | 91.9% and 101% |  | 86.8% and 115% | 102% and 114% |  | 96.1% and 103% | 91.4% | 98.4% and 115% |  |
| CC1=CC(=O)CCC12CCOC2=O (stereo not drawn) | 125% | 91.4% | 95.2% |  | 101 | 91.3% | 91.7% |  | 107% |  | 100% | 96.7% | 93.8 | 108% | 106% | 88.4 | 82.4% | 88.3% | 101% | 92 |
| N#CCCc1ccccc1 | 121% | 103% | 103% | 85% |  | 98.2% |  | 103% | 94.5% | 91.8% | 107% | 98% | 110 |  | 119% | 118 | 96.2% | 111% | 111% |  |
| CNC(=O)CCl | 101% |  | 96.9% | 96.5% | 114 | 94.9% | 92.1% | 119% | 118% | 109% | 105% | 107% | 101 | 107% | 113% | 104 | 94% |  |  | 99.9 |
